The target in assay [1] is bovine Estrogen Receptor (ER), ESR1 (gene 407238) (UniProt P49884). Description: NVS_NR_bER: NovaScreen (NVS) Nuclear Receptor Binding Assay for bovine Estrogen Receptor (ER) (AID 2283345).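 Further: actives lower the bound radioligand count which means they displace the ER ligand.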 The method in brief: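 Bovine uterine membranes; tritiated or iodinated radioligand; competitive displacement; 18 h; scintillation read; DMSO negative control; 25 uM duplicates, then concentration series for actives.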
Sequence of bovine Estrogen Receptor (ER), ESR1 (gene 407238) (P49884 whole entry, looked up): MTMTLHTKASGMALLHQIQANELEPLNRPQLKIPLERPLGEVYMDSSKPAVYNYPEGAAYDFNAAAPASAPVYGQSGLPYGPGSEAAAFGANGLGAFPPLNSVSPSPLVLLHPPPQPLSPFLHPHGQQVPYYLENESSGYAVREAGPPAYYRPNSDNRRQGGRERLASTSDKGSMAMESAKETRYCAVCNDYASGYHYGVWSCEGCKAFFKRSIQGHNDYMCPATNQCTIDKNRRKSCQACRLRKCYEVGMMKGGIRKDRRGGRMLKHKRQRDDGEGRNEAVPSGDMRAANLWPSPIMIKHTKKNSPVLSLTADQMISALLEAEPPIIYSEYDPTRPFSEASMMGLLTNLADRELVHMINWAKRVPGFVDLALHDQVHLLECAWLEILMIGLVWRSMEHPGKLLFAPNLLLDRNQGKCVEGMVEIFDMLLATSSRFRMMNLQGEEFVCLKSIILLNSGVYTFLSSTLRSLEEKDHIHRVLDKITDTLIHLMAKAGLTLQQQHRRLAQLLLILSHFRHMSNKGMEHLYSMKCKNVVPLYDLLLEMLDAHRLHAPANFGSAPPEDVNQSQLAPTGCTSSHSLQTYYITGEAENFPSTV

The target in assay [2] is Estrogen receptor (Homo sapiens) (UniProt P03372). The experiment in a line: OT_ER_ERaERa_1440: Odyssey Thera (OT) 24-hour HEK293T Protein-Complementation Assay for Estrogen Receptor-alpha/-alpha Homodimer (AID 2283349).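 Further: hits raise fluorescence above DMSO for agonists and antagonists alike.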 The method in brief: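 Protein-fragment complementation between two human ERα ligand-binding domains (aa 310-547) in stably transfected HEK293T cells was monitored after 24 h treatment, using fluorescence intensity relative to vehicle controls.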

The target is the same in assay [3]. Description: OT_ER_ERaERa_0480: Odyssey Thera (OT) 8-hour HEK293T Protein-Complementation Assay for Estrogen Receptor-alpha/-alpha Homodimer (AID 2283351).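 Further: rise in fluorescence from reassembled reporter fragments on ERα LBD homodimer in nucleus or whole cell.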 The method in brief: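 HEK293T, stable ERα LBD (aa 310-547) PCA homodimer; 8 h compound exposure; fluorescence intensity, laser scanning cytometer; positive fitting direction, DMSO baseline.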
The target of assay [4] is Androgen Receptor/SRC-1 Co-activator, AR (gene 367) (UniProt P10275). The experiment in a line: OT_AR_ARSRC1_0960: Odyssey Thera (OT) 16-hour HEK293T Protein-Complementation Assay for Androgen Receptor/SRC-1 Co-activator (AID 2283353).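 Further: actives raise the signal above DMSO so potency reflects increased AR and SRC-1 complex.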 An outline of the steps: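 Split-Venus PCA, AR/SRC-1 fusions, stable HEK293T; 16 h compound exposure; imaged at 488 and 635 nm; N/C ratio (488 nm channel), min 400 cells/image; positive-direction fit, DMSO baseline.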
Sequence of Androgen Receptor/SRC-1 Co-activator, AR (gene 367) (P10275 whole entry, looked up, the tested form may be a part): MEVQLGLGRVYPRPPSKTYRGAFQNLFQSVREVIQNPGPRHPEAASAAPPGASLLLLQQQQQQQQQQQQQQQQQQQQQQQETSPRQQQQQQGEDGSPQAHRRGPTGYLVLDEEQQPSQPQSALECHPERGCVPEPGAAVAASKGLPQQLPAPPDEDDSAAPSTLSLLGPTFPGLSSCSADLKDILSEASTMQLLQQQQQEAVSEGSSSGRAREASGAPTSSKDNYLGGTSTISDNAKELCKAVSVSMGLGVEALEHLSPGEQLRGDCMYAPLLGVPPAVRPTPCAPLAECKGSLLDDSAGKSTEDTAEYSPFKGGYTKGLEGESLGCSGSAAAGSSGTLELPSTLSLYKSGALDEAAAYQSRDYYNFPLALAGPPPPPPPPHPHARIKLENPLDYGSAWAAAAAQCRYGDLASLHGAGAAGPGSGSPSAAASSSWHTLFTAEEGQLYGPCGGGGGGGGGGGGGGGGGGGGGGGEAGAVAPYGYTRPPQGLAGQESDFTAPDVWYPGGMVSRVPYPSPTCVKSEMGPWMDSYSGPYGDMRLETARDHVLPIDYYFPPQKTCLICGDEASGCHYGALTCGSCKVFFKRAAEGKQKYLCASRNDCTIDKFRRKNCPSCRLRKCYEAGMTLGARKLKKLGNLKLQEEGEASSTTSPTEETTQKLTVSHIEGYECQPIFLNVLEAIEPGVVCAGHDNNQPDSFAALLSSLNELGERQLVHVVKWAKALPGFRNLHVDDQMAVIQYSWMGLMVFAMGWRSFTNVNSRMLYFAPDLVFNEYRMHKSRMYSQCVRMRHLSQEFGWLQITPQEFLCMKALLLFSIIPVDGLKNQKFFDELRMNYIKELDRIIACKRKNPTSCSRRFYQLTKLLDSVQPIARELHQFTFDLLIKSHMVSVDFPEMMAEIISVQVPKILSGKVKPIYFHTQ

Assay [5] has the same target. Description: OT_AR_ARSRC1_0480: Odyssey Thera (OT) 8-hour HEK293T Protein-Complementation Assay for Androgen Receptor/SRC-1 Co-activator (AID 2283354).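 Further: hits raise the complementation signal above DMSO so AC50 marks enhancers.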 An outline of the steps: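 Measures AR/SRC-1 binding by Venus YFP fragment complementation in HEK293T stable lines at 8 h post-dose. Imaging quantifies the 488nm nucleus/cytoplasm ratio in ≥400 cells; DMSO defines baseline.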

The target of assay [6] is PGR (gene 5241) (UniProt P06401). Description: NVS_NR_hPR: NovaScreen (NVS) Nuclear Receptor Binding Assay for human Progestron Receptor (PR) (AID 2283360).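 Further: active means loss of bound radioligand signal versus DMSO baseline.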 An outline of the steps: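 Competitive displacement of a labelled radioligand from T47D-derived receptor protein is measured in a cell-free format. Initial testing uses 25 uM in duplicate, with positive and negative controls on every plate.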
Sequence of PGR (gene 5241) (P06401 whole entry, looked up): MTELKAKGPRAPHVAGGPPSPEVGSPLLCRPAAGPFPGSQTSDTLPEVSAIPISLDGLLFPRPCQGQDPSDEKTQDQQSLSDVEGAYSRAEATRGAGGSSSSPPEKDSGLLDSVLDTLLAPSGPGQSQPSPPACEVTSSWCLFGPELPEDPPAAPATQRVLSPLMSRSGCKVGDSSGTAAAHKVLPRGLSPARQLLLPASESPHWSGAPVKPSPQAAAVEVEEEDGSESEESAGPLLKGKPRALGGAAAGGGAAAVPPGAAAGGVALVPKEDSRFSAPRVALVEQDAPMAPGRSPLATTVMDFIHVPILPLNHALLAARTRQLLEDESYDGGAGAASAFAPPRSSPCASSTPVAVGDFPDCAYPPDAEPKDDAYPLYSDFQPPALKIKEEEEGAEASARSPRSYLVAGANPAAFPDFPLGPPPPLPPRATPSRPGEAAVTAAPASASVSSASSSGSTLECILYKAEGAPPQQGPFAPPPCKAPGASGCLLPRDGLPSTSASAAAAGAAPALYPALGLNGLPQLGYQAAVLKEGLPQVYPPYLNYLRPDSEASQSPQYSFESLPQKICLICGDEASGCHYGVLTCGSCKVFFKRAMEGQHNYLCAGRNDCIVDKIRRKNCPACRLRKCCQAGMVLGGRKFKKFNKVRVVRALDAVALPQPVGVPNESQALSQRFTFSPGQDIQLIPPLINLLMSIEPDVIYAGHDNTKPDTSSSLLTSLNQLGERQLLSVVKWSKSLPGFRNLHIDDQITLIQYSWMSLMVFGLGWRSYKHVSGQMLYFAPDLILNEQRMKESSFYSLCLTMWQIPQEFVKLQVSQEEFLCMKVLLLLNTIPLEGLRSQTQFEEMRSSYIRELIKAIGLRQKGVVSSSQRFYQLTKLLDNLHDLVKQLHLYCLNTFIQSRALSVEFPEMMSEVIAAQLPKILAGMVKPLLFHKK

Assay [7] concerns the target human Peroxisome Proliferator-activated Receptor alpha (PPARa), PPARA (gene 5465) (UniProt Q07869). The experiment in a line: NVS_NR_hPPARa: NovaScreen (NVS) Nuclear Receptor Binding Assay for human Peroxisome Proliferator-activated Receptor alpha (PPARa) (AID 2283359).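 Further: activity means loss of TR-FRET signal versus DMSO baseline.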 An outline of the steps: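 Chemicals were first screened in duplicate at 25 uM, and active ones were retested across concentration series. Binding was monitored by TR-FRET one hour after dosing, with decreased signal against DMSO counted as activity.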

Assay [8] addresses human Thyroid Receptor Alpha (TRa), THRA (gene 7067) (UniProt P10827). The experiment in a line: NVS_NR_hTRa_Antagonist: NovaScreen (NVS) Nuclear Receptor Binding Assay for human Thyroid Receptor Alpha Antagonism (TRa) (AID 2283362).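 Further: activity is loss of signal relative to DMSO baseline.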 The method in brief: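 AlphaLISA chemiluminescent immunoassay readout, taken 1 h post-dosing in a cell-free system with extracted protein. Activity was scored as signal loss against DMSO negative control, from duplicate single-concentration (25 uM) testing followed by concentration-response follow-up.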

Assay [9] deals with human Constitutive Androstane Receptor (CAR), NR1I3 (gene 9970) (UniProt Q14994). Description: NVS_NR_hCAR_Antagonist: NovaScreen (NVS) Nuclear Receptor Binding Assay for human Constitutive Androstane Receptor Antagonism (CAR) (AID 2283344). The method in brief: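 Cell-free TR-FRET binding read 1 h after dosing, antagonist mode; loss of signal versus DMSO baseline. Primary screen in duplicate at a single 25 uM; actives retested in concentration series.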
Sequence of human Constitutive Androstane Receptor (CAR), NR1I3 (gene 9970) (Q14994 whole entry, looked up): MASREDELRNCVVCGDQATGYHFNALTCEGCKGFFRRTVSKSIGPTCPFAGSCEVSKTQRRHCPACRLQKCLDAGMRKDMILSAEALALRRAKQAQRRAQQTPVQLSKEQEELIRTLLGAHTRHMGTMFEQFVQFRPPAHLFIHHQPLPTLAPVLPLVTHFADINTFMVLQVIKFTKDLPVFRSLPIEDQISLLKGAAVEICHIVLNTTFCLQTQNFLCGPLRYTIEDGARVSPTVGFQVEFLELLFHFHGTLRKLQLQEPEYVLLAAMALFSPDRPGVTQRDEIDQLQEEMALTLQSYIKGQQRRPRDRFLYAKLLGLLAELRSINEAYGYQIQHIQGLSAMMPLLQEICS

The target in assay [10] is Bile acid receptor (Homo sapiens) (UniProt Q96RI1). The experiment in a line: NVS_NR_hFXR_Antagonist: NovaScreen (NVS) Nuclear Receptor Binding Assay for human Farnesoid X Receptor Antagonism (FXR) (AID 2283350). The method in brief: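 Cell-free TR-FRET ligand-binding read-out on human FXR (NR1H4) in antagonist mode, measured 1 h after dosing. Primary screen in duplicate at 25 uM, actives retested in concentration series; signal loss scored versus DMSO.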
Sequence of Bile acid receptor (Homo sapiens) (Q96RI1 whole entry, looked up): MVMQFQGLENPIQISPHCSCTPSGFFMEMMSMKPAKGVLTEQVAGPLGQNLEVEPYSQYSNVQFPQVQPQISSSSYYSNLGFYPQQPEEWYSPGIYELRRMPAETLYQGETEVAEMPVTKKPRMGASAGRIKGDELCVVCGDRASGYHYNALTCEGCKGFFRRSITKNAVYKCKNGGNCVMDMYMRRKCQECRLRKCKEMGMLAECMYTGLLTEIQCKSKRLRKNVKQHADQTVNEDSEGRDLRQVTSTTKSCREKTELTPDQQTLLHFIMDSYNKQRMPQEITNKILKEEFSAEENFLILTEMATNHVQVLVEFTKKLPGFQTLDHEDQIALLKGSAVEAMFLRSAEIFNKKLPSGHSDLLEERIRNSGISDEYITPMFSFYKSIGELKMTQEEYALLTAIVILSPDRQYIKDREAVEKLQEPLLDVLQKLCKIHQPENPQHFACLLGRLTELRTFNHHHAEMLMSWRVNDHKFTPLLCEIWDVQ

Assay [11] concerns the target T1, Estrogen receptor (Homo sapiens) + Estrogen receptor beta (Homo sapiens) (UniProt P03372+Q92731). The experiment in a line: OT_ER_ERaERb_0480: Odyssey Thera (OT) 8-hour HEK293T Protein-Complementation Assay for Estrogen Receptor-alpha/-beta Heterodimer (AID 2283352). The method in brief: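 Fluorescence intensity readout from a protein-fragment complementation reporter in HEK293T; ER-alpha/ER-beta LBD heterodimer. Dosing 8 h. Gain-of-signal fit relative to DMSO negative control; laser scanning cytometry of whole-well cell population.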

The target of assay [12] is T1, Estrogen receptor (Homo sapiens) + Estrogen receptor beta (Homo sapiens). The experiment in a line: OT_ER_ERaERb_1440: Odyssey Thera (OT) 24-hour HEK293T Protein-Complementation Assay for Estrogen Receptor-alpha/-beta Homodimer (AID 2283356).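 Further: heteromer of ER alpha and ER beta binding domains; hits raise reporter fluorescence and both agonists and antagonists give an increase.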 The method in brief:
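Readout: mean fluorescence intensity in nucleus (agonists) or nucleus plus cytoplasm (antagonists), read by laser scanning cytometer after 24 h compound exposure of HEK293T cells carrying ERα/ERβ LBD fragment-complementation constructs; DMSO baseline.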

Assay [13] concerns the target Estrogen receptor beta (Homo sapiens) (UniProt Q92731). Description: OT_ER_ERbERb_0480: Odyssey Thera (OT) 8-hour HEK293T Protein-Complementation Assay for Estrogen Receptor-beta/-beta Homodimer (AID 2283357).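 Further: active means signal gain over DMSO baseline.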 The method in brief:
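Cells (HEK293T, stable ER-beta LBD PCA pair) are treated 8 hours, fixed and Draq5-stained; signal is fluorescence intensity increase relative to vehicle, fitted in the gain direction.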

Assay [14] deals with rat Glutamate, MK-801 Agonist Site (GluNMDA_MK801), Grin1 (gene 24408) (UniProt P35439). Description: NVS_LGIC_rGluNMDA_MK801_Agonist: NovaScreen (NVS) Ligand-Gated Ion Channel Assay for rat Glutamate, MK-801 Agonist Site (GluNMDA_MK801) (AID 2283340). The method in brief:
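Radioligand binding at MK-801 site in rat forebrain membranes, 1.5 h incubation, filter-based scintillation counting. Initially 25 uM in duplicate; actives then run in concentration-response up to 50 uM, fitted for gain of signal versus DMSO.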

Assay [15] deals with NCBI gene 100848466. Description: NVS_NR_bPR: NovaScreen (NVS) Nuclear Receptor Binding Assay for bovine Progextron Receptor (PR) (AID 2283343).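 Further: actives lower bound radioligand signal below DMSO meaning displacement of the label.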 An outline of the steps: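 Membranes from bovine uterus; radiolabelled ligand plus test chemical; 18 h; scintillation read-out. Activity = signal loss vs DMSO. Primary: 25 uM, duplicate; secondary: concentration series.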
The subject of assay [16] is guinea pig Histamine Receptor (H2), gene 100729734. The experiment in a line: NVS_GPCR_gH2: NovaScreen (NVS) G Protein-Coupled Receptor Assay for guinea pig Histamine Receptor (H2) (AID 2283342). The method in brief:
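Radioligand displacement on guinea pig striatal membranes, 1 h after dosing, filter-based scintillation counting; loss of signal versus DMSO. Single-point screen at 25 uM in duplicate, then concentration-response up to 50 uM.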

This is an account of results in PubChem BioAssay (EPA / NIEHS).

The structures appear in SMILES notation. Records with an inconclusive call do not appear. Active and inactive are the calls of the source. How the source made its calls: active means hit-call score of the fitted dose curve at least 0.9, where 1 is the maximum; inconclusive means response in the unintended direction; inactive means score below 0.9.

Sequence of human Thyroid Receptor Alpha (TRa), THRA (gene 7067) (P10827 whole entry, looked up): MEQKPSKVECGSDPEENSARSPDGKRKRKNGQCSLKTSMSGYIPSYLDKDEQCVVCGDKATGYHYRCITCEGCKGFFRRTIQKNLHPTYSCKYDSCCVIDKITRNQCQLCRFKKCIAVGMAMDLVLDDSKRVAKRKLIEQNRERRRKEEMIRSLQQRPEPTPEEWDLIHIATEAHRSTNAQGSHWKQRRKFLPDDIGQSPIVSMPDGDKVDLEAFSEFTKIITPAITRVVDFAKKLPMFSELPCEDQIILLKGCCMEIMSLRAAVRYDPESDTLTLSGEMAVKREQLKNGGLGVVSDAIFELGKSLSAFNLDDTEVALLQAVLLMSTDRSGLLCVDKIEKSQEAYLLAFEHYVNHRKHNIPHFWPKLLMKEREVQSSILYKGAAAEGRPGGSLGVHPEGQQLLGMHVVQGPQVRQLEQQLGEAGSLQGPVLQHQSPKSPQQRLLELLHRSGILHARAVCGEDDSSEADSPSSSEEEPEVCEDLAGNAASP
T1 sequence (P03372 whole entry, looked up, the tested form may be a part): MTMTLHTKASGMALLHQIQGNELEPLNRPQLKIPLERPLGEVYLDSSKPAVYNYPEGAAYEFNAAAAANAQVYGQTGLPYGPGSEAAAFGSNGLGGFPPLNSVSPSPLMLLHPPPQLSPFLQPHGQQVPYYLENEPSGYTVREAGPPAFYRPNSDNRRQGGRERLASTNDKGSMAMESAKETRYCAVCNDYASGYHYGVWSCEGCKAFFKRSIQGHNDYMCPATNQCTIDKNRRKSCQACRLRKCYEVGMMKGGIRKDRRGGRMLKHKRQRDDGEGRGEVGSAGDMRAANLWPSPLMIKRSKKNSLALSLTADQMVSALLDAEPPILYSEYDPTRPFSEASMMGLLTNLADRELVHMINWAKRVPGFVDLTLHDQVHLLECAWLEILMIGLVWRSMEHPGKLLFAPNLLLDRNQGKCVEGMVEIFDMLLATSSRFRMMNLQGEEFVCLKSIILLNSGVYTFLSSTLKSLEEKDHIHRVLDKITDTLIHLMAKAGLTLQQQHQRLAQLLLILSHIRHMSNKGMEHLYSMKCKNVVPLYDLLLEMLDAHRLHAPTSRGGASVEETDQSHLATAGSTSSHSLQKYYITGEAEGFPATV
T1 sequence (Q92731 whole entry, looked up, the tested form may be a part): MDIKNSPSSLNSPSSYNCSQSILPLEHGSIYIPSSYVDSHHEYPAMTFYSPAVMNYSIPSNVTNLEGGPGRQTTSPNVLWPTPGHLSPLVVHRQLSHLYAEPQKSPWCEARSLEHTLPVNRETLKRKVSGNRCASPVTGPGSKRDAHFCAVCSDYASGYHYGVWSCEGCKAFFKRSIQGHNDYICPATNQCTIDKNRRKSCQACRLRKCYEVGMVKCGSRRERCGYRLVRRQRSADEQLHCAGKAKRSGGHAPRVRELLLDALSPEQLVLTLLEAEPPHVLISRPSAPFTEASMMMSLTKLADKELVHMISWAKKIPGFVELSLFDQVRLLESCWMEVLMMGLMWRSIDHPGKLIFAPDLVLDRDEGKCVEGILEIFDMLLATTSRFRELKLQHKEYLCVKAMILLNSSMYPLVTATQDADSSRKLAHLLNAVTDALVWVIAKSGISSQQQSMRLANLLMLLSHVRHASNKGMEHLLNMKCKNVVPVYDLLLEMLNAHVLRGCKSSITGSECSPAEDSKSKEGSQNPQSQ

Usually AC50 stands for the concentration at which the activity in the assay is half-maximal. `CN[C@H]1CC[C@@H](c2ccc(Cl)c(Cl)c2)c2ccc(S(N)(=O)=O)cc21`: the compound was called inactive in [1], in assay [2], in assay [3] and in assay [6]. The AC50 is 17.4 µM (active) in assay [4] and 19.9 µM (active) in assay [5].

Regarding `Nc1ccccc1N`, the compound was classed as inactive in [1], in assay [2], in [3] and in assay [6].

As to `Oc1ccc2ccccc2c1N=Nc1ccccc1`, the compound was classed as inactive in [1], in [2], in [3], in assay [7] and in assay [8].

As to `COc1cc(-c2nc(NC(=O)c3cc4cc(C)cc(C)c4n3CC(=O)O)sc2CCC2CCCCC2)c(OC)cc1Cl`, the values for the AC50 in assay [9], in [4] and in assay [5] were 3.54 µM (active), 10.5 µM (active) and 49.1 µM (active), respectively. Moreover, the call in [1], in assay [2], in assay [10], in [3], in [11] and in assay [12] was inactive. In addition, in assay [13], the compound was classed as inactive.

With `COC(=O)c1ccc(O)cc1`, the result in [1], in [2], in assay [3] and in [6] was inactive. Further, the AC50 is 50 µM (active) in assay [11], 74.6 µM (active) in assay [12] and 63.3 µM (active) in assay [13].

In the case of `CCCCCCCCCCCC(=O)OC`, the call in assay [9], in [2], in [10], in assay [3] and in assay [11] was inactive.

On to `Cc1cccc(Nc2cc(Cl)nc(SCC(=O)O)n2)c1C`, for which the compound was classed as inactive in assay [1], in assay [2], in [3], in [4], in assay [5] and in [13].

Take `CCCCC(CC)COC(=O)CC(C(=O)OCC(CC)CCCC)S(=O)(=O)O` (centres undefined): the result in assay [14], in assay [1] and in [2] was inactive. Also, the AC50 in [15] is 10.9 µM (active); in assay [6], 18.7 µM (active).

Regarding `CCCCCCC(=O)OCC`, the result in assay [1], in assay [2], in [3], in assay [11], in assay [13] and in [6] was inactive.

As to `Cc1nc(-c2ccc3c(c2)CCN(CCC2CCC(NC(=O)/C=C/c4ccc(F)cc4)CC2)CC3)no1` (centres undefined), in [16], the AC50 was 0.216 µM (active). The compound was classed as inactive in assay [9], in [1], in [2], in [10], in [3] and in assay [11]. Also, the outcome in assay [4], in assay [5], in assay [13] and in [8] was inactive.

Regarding `CCOc1ccc2c(c1)C(C)=CC(C)(C)N2`, the AC50 in [15] was 25 µM (active); in [6], 9.2 µM (active). The call in assay [2], in [3], in [4], in assay [5], in [7] and in assay [8] was inactive.

Consider `C[Si]1(C)O[Si](C)(C)O[Si](C)(C)O[Si](C)(C)O1`, for which the call in assay [2], in assay [3], in [11], in assay [12] and in assay [13] was inactive.

In the case of `CCCCCCCCCCCCCO`, the result in assay [2], in [3], in [11] and in [13] was inactive.

As to `Cc1cccc(C)c1O`, the outcome in [2], in assay [3], in assay [11], in assay [4], in [5] and in assay [12] was inactive. For the same compound, in [13], the compound was called inactive.
